Measurements: PubChem BioAssay AID651815 (National Center for Advancing Translational Sciences (NCATS), 2012)
Hit rate of the full screen: of about 2,100 compounds, about 1,100 (52%) were called active. Roughly 29% stayed inconclusive and do not appear here. Calls follow the shape of the dose curve; as a rule, active = well fitted inhibition curve with a large enough effect; inconclusive = small, poorly fitted or top-dose-only effect; inactive = no such curve, though single readings can be large or run the other way. The set was probably picked from earlier hits. This is one part of the list.

molecular target: DNA dC->dU-editing enzyme APOBEC-3F (Homo sapiens) (UniProt Q8IUX4); assay: qHTS for inhibitors of Vif-A3F interactions: Cherry picks counterscreen; settings: HeLa A3F-eYFP/Vif cells, eYFP fluorescence, 24 h; series mostly up to 46.1 µM; activity, negative = inhibitor: at the top concentration; also: nearly all actives have a fitted effect of over 65% in size
From the text: The recent discovery and characterization of host restriction factors, which provide a potent defense to invading retroviruses, has provided new targets for antiviral drug development. APOBEC3G (A3G) and APOBEC3F (A3F) are potent cytidine deaminases that block HIV-1 replication; HIV-1 expresses the Vif protein, which counteracts A3G and A3F by binding to them and inducing their proteasomal degradation. The Vif-A3G and Vif-A3F interactions provide two potential targets for development of small molecules which can interfere with the ability of Vif to degrade A3G or A3F. […] To identify inhibitors that can interfere with Vif mediated degradation of A3G and A3F, we have developed Hela cell lines that stably express A3G or A3F tagged with eYFP at the C-terminal end (A3G-eYFP or A3F-eYFP, respectively) and Vif. In the absence of an inhibitor, Vif induces degradation of A3G-eYFP and A3F-eYFP, and the cells are not fluorescent. In the presence of an inhibitor, it is expected that Vif will be unable to degrade A3G-eYFP and/or A3F-eYFP, resulting in an increase in yellow fluorescence. In this counterscreen assay, Vif A3F was screened against the cherry picks ordered from the MLSMR. NIH Chemical Genomics Center [NCGC] NIH Molecular Libraries Probe Centers Network [MLPCN] MLPCN Grant: MH093245 Assay Submitter (PI): Vinay Pathak, National Cancer Institute
A3F-Vif cells were harvested from T225 flask and resuspended in phenol free OPTI-MEM medium with 5% FBS. Then 5 uL of 140,000 cells/mL resuspended cells was dispensed into each well of low base Aurora COC 1,536-well plates (black walled, clear bottom) using a Multidrop Combi dispenser. After overnight culture at 37 deg C with 5% CO2, a total of 23 nL of compounds at 5 selected concentrations from the NPC or positive control (2 mM stock of MG132) in DMSO was transferred to each well of the assay plate using a pintool (Kalypsys, San Diego, CA), and the plates were further incubated at 37 deg C with 5% CO2 for 24 hours. After that, the plates were measured on Acumen Explorer (TTP Lab Tech). The fluorescence was detected by 488 nm/Ex and […].
% is scaled to controls: 0 for no effect and ±100 for the full control effect; potency is read from the fitted curve at half-maximal effect.

Sequence of DNA dC->dU-editing enzyme APOBEC-3F (Homo sapiens) (Q8IUX4 whole entry, looked up): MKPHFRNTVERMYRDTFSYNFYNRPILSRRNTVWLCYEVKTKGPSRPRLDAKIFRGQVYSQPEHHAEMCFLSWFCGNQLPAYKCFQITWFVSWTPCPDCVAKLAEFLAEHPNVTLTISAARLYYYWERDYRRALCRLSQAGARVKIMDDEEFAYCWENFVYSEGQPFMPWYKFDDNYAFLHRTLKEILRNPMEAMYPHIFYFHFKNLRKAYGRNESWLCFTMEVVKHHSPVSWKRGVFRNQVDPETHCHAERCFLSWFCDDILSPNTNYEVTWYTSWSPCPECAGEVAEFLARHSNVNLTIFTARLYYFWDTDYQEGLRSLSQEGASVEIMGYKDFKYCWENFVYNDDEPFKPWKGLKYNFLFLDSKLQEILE

Row | Structure (SMILES) | activity, negative = inhibitor | Potency
1 | C[n+]1ccc(/C=C/c2c[nH]c3ccc(F)cc23)cc1 | – | 8.2 µM (active)
2 | O=C(/C=C/c1ccncc1)c1cc(Cl)ccc1O | -16.9% (inactive) | –
3 | C=C(/C=C/c1ccc(N(C)C)cc1)c1nc2ccccc2s1 | – | 18.4 µM (active)
4 | COc1ccc(-n2c(O)c(/C=N/NS(=O)(=O)c3cccc([N+](=O)[O-])c3)c3ccccc3c2=O)cc1OC | – | 14 µM (active)
5 | COc1cccc(/C=N/NC(=O)c2[nH]nc3c2CCc2ccccc2-3)c1 | – | 2.5 µM (active)
6 | Cc1ccc(S(=O)(=O)N2CCN(C(=O)CSC(=S)N3CCCC3)CC2)c(C)c1 | 5.96% (inactive) | –
7 | Cc1cccc(N=C2NC(=O)/C(=C/c3cccn3C)S2)c1 | -27.7% [at 36.9 µM] (inactive) | –
8 | CC(=O)c1cccc(-c2ccnc3c2CC(C(=O)Nc2ccc(Cl)cc2)O3)c1 (stereo unspecified) | – | 4.98 µM (active)
9 | Fc1ccc(CNc2nc3ccccc3n3nnnc23)cc1 | – | 11.6 µM (active)
10 | CCOC(=O)c1sc(NC(=S)NC(=O)c2ccco2)nc1C | 1.21% (inactive) | –
11 | CC(C)=CCn1c2ccc(NC(=O)NCc3ccc(F)cc3)cc2c(=O)n1C | – | 3.14 µM (active)
12 | N#CCSc1ccccc1NC(=O)COc1ccc(-c2nnco2)cc1 | – | 17.7 µM (active)
13 | CC[n+]1c(/C=C/N(C)c2ccccc2)oc2ccc(F)cc21 | – | 17.7 µM (active)
14 | N#C/C(=C\c1ccc(-c2ccc(C(=O)O)cc2)o1)c1nc2ccccc2[nH]1 | – | 2.59 µM (active)
15 | O=C(/C=C/c1ccco1)N1CCc2ccccc21 | -25.8% (inactive) | –
16 | CCOc1ccc(-c2cc(C(=O)NCCc3ccc(OC)c(OC)c3)c3c(-c4ccc(F)cc4)[nH]nc3n2)cc1 | – | 16.4 µM (active)
17 | O=C(NCc1cccc(F)c1)c1cccc2c1C(=O)c1ccc(N3CCCC3)cc1S2(=O)=O | – | 17.7 µM (active)
18 | O=C(NC(=S)Nc1ccc(-c2ccccc2)cc1)c1ccccc1 | 10.7% (inactive) | –
19 | COc1cc(C2c3cc4c(cc3OC(C)(N3CCCC3)C2C)OCO4)cc(OC)c1OC (stereo unspecified) | – | 1.25 µM (active)
20 | Cc1cccc(C(=O)NC(=S)N2CCc3ccccc3C2)c1 | 1.57% (inactive) | –
21 | C(=C/c1nccc2c1[nH]c1ccccc12)/c1ccc2c(c1)OCO2 | -27.4% [at 36.9 µM] (inactive) | –
22 | C[n+]1ccc(/C=C/c2cc[n+](C)c3ccccc23)c2ccccc21 | 0.363% (inactive) | –
23 | Cc1cccc(N2CCN(Cc3cn(C)nc3-c3ccccc3F)CC2)n1 | – | 6.27 µM (active)

Row | Structure (SMILES) | activity, negative = inhibitor | Potency
24 | Cc1cc(=O)oc2cc(OCC(=O)N3c4ccccc4CC3C)ccc12 (stereo unspecified) | – | 3.53 µM (active)
25 | COC(=O)C1CCC(=O)N1C(c1ccc(OC)cc1)c1cc(OC)c(OC)c(OC)c1 (stereo unspecified) | – | 0.79 µM (active)
26 | O=c1[nH]c2ccccc2nc1/C=C(\O)c1cccs1 | – | 16.4 µM (active)
27 | CCN(CC(=O)NCc1ccc(F)cc1)C(=O)/C=C/c1ccc(OC)c(S(=O)(=O)NC(C)C)c1 | – | 4.98 µM (active)
28 | CCc1ccc2nc(N(CCCN(C)C)C(=O)c3ccc(S(=O)(=O)N(C)C4CCCCC4)cc3)sc2c1 | 9.09% [at 36.9 µM] (inactive) | –
29 | CC(C)n1cnc2c(NCc3ccccc3)cc(N[C@H](C)CO)cc21 | – | 14 µM (active)
30 | COc1cc(OC)c(C2Nc3cccc4cccc(c34)N2)c(OC)c1 | -0.514% (inactive) | –
31 | CCN(CC)c1ccc2cc(-c3nnc(-c4ccccc4)o3)c(=O)oc2c1 | – | 0.112 µM (active)
32 | CCN(CC)c1nc(C=Cc2ccc(N(C)C)cc2)c2nccnc2n1 | – | 0.58 µM (active)
33 | COc1ccc(N=Cc2c(O)c3ccccc3n2C(C)=O)cc1 | – | 16.4 µM (active)
34 | Cn1cccc1/C=C1\SC(=Nc2cccc(O)c2)NC1=O | – | 17.7 µM (active)
35 | c1ccc(Nc2nc(-c3ccccn3)cs2)cc1 | -11.1% (inactive) | –
36 | CC[n+]1c(/C=C/Nc2ccccc2)oc2ccccc21 | – | 18.4 µM (active)
37 | COc1ccc(C(=O)Nc2sc3c(c2C#N)CCN(C(C)=O)C3)cc1 | – | 9.94 µM (active)
38 | CCC(=Nc1ccccc1O)C1=C(O)CC(c2ccccc2)CC1=O (stereo unspecified) | -15.7% [at 36.9 µM] (inactive) | –
39 | Cc1onc(-c2c(F)cccc2Cl)c1C(=O)O/N=C(\N)c1ccc([N+](=O)[O-])o1 | -16.6% [at 36.9 µM] (inactive) | –
40 | CCCn1c(CN2CCN(C(=O)OCC)CC2)nc2cc(NC(=O)C(C)C)ccc21 | – | 12.5 µM (active)
41 | S=C(Nc1cccc2ccccc12)NN1CCCCCC1 | -1.64% (inactive) | –
42 | O=c1c(O)c(-c2cccs2)oc2ccccc12 | – | 2.59 µM (active)
43 | O=C(Nc1ccccc1OC(=O)c1ccccc1)c1ccccc1 | – | 15.8 µM (active)
44 | COc1cc(/C=C(/C#N)c2nc3ccccc3[nH]2)ccc1OCC(=O)Nc1ccccc1C(C)C | – | 13 µM (active)
45 | C=CCOC(=O)C1=C(C)Nc2nnnn2C1c1cccs1 (stereo unspecified) | -25.7% [at 36.9 µM] (inactive) | –
46 | CN(C)c1ccc(/C=C/c2nccc3ccccc23)cc1 | – | 20.6 µM (active)
